Source: PubChem BioAssay (NCI)
The panel holds about 83,000 compounds, 20% with a hit somewhere; the sample as a whole holds those more often.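 Percent growth is the endpoint: 0 to 100 indicates growth inhibition (40 means 60% inhibition), 0 means no net growth, and negative values indicate cell death.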 A number with no mark means an inactive call. Calls of active or inactive are those of the source. Rule for the calls: active = growth percent below 10; inactive = the rest.

system: SF-539 CNS; assay: NCI-60 one-dose screen, 48 h (100 = growth as untreated, 0 = no growth, -100 = all killed); conditions: 10 µM unless noted

Structure (SMILES)	growth
Cc1ccc2c(n1)C(=O)C(Cl)=C(Nc1cccc(C(C)C)c1)C2=O	80.7%
Cn1cc(-c2cc(N)n3nc(-c4cn(C)c5ccc(F)cc45)cc3n2)c2cc(F)ccc21	-58.5% (active)
Cn1c(SCC(=O)c2cccs2)nc2ccccc2c1=O	94.6%
CCCC(=O)NC(c1ccc(N(CC)CC)cc1)c1cc(C)c2cccnc2c1O (stereo not given)	11.3%
COC(=O)C1CCCN(S(=O)(=O)/N=C2\NC(=O)NC2=C(Cl)Cl)C1 (stereo not given)	105%
O=C(N/N=C/c1ccc([N+](=O)[O-])s1)c1[nH]c2ccc(Br)cc2c1-c1ccccc1	-21.2% (active)
C=C1CC[C@H]2[C@@](C)(CCC3OC(c4ccc(OCc5cn(C6CC(OC(C)=O)C(OC(C)=O)C(COC(C)=O)O6)nn5)cc4)OC[C@]32C)[C@@H]1/C=C/C1=CCOC1=O (stereo not given in full)	84.8%
COc1ccc([C@@H]2c3[nH]c4ccccc4c3CC3C(=O)N(C4CCN(Cc5c(F)cccc5F)CC4)CC(=O)N32)c(OC)c1 (stereo not given in full)	69.8% [5.26 µM]
O=C(N/N=C/c1ccc(Br)s1)c1[nH]c2ccc(Br)cc2c1-c1ccccc1	0.701% (active)
O=C1c2c(c3c4cccnc4[nH]c3c3ccc4ccccc4c23)C(=O)N1CCO	78.7%
Nc1c(C(=O)Nc2ccc(C(F)(F)F)cc2)sc2nc(-c3cnccn3)cc(-c3cccs3)c12	-54.1% (active)
CSc1ccc2c(c1)N(C(=O)/C(C#N)=C/c1c[nH]c3ccccc13)c1ccccc1S2	7.54% (active)
Cc1cc(C(=O)Nc2sc3c(c2C(N)=O)CCC(=O)C3)ccc1OCCN1CCCCC1	94.2%
CN(C)c1ccc(/C=c2\sc3nc4ccccc4n3c2=O)cc1	96.5%
CN(C)c1ccc(/C=C2\Cc3c(F)ccc(Br)c3C2=O)cc1	97.5%
CN1CCN(Cc2ccc(NC(=O)c3cncc(C#Cc4cnc5ccc(N6CCSCC6)nn45)c3)cc2C(F)(F)F)CC1	-94.2% (active)
COc1cc(/C=C/C(=O)c2ccc(C)cc2)ccc1Oc1nc(NCCO)nc(N2CCOCC2)n1	39.5%
O=C(CSc1nnc(-c2ccc3nc(-c4ccc(Cl)cc4)[nH]c3c2)o1)Nc1ccc(C(=O)/C=C/c2ccc(Cl)cc2)cc1	84.3%

Structure (SMILES)	growth
C#Cc1nc(C2=C(C)C(=N\O)/C(=N/O)C2)cs1	93.9%
CCOc1ccc2nc(NC(=O)c3ccc(C(F)(F)F)cc3)sc2c1	105%
CC(O)C(NC(=O)C1CCCN1C(=O)CNC(=O)C1CC(=O)NCC(=O)NC(Cc2c[nH]c3ccccc23)C(=O)NC(Cc2ccc(O)cc2)C(=O)NCC(=O)NC(CO)C(=O)NC(CCC(N)=O)C(=O)NC(Cc2c[nH]c3ccccc23)C(=O)N1)C(=O)NCC(=O)NC(CCC(N)=O)C(=O)NC(CCCNC(=N)N)C(=O)NC(CC(=O)O)C(=O)O (stereo not given)	96%
CC1=C(C)C(=O)C(Nc2ccccc2)=C(Cl)C1=O	95.4%
CO/N=C1\CCc2c(sc(NC(=O)c3cccc(C(F)(F)F)c3)c2C(N)=O)C1	34.2%
COc1ccc(CNS(=O)(=O)/N=C2\NC(=O)NC2=C(Cl)Cl)cc1	-6.36% (active)
NS(=O)(=O)c1cccc(Nc2nc(SCC(=O)c3ccc([N+](=O)[O-])cc3)nc3ccccc23)c1	52.2%
Cn1ccnc1C(=O)/C=C/c1ccc(NC(=O)Nc2ccccc2)cc1	-29.5% (active)
CCOC(=O)c1sc(N)c(C(=O)OCC)c1C	38.1%
CN(C)S(=O)(=O)c1oc(-c2ccccc2)nc1C#N	84.4%
O=C1Nc2cc(Cl)ccc2/C1=C\c1ccc(OCc2ccc(Br)cc2F)cc1	-87.9% (active)
COc1cc(/C=C/C(=O)c2cc(OC)c(OC)c(OC)c2)ccc1OCc1ccccc1	8.77% (active)
NC(=O)c1cc(-c2ccc3ncnc(N4CCc5cc(F)c(Cl)cc54)c3c2)cnc1N	-23.4% (active)
COc1ccc(NC2=C(Cl)C(=O)C(C)=C(C)C2=O)cc1OC	94.7%
Cn1ccnc1C(=O)/C=C/c1ccc(NC(=O)Nc2ccc(F)cc2)cc1	-15.6% (active)
O=C(CCN1C(=O)/C(=C/c2ccccc2)SC1=S)N1CCOCC1	91.8%
Cc1ccc(CNS(=O)(=O)/N=C2\NC(=O)NC2=C(Cl)Cl)cc1	1.74% (active)
